Structures can show the parent of a compound that is named as a salt. ± gives the standard deviation of the averaged measurements.
Assays:
Test in all cases: growth (OD600 after 10 h); higher = more growth (less inhibition)
[1] = test system: E. coli TESEC Alr+ wild-type control; details: compound 0.1 mM; raw OD600 reference: median of DMSO wells 0.241, cell-free background 0.041
Protocol: (§1)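 TESEC Mtb Alr E. coli, or the Alr+ wild-type control, in 384-well plates with Prestwick library compounds at 0.1 mM and 1% DMSO, across arabinose induction levels of 1E3 to 1E7 nM. Growth is read as OD600 after 10 h at 37 °C in triplicate biological replicates.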

E. coli TESEC Mtb Alr [2] = details: compound 0.1 mM
Protocol: as §1

E. coli TESEC Mtb Asd = details: compound 0.1 mM
Protocol: (§2)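 TESEC E. coli strains in which the native enzyme is deleted and replaced by arabinose-inducible Mtb Asd, DapB, CysH or TrpD, each grown in its selective medium. Strains were screened against the Prestwick library at 0.1 mM and 1% DMSO in 384-well format at low and high arabinose induction. Growth is read as OD600 after 10 h in triplicate.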

E. coli TESEC Mtb DapB = details: compound 0.1 mM
Protocol: as §2

E. coli TESEC Mtb Alr [3] = details: compound 0.1 mM; remark: listed apart in the source
Protocol: (§3)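 TESEC Mtb Alr E. coli (ΔaraC ΔtolC ΔentC Δalr ΔdadX, arabinose-inducible Mtb Alr) or the Alr+ wild-type control strain, grown in defined M9-fructose medium without D-alanine in 96-well plates with Prestwick library compounds at 0.1 mM and 1% DMSO. Low Alr induction is 0.1 µM arabinose and high induction is 10 mM arabinose.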

[4] = test system: E. coli TESEC Alr+ wild-type control; details: compound 0.1 mM; raw OD600 reference: median of DMSO wells 0.49, cell-free background 0.052
Protocol: as §3

[5] = arabinose 1000 nM, raw OD600 reference: median of DMSO wells 0.294, cell-free background 0.041
[6] = arabinose 10000 nM, raw OD600 reference: median of DMSO wells 0.264, cell-free background 0.041
[7] = arabinose 100000 nM, raw OD600 reference: median of DMSO wells 0.201, cell-free background 0.041
[8] = arabinose 1000000 nM, raw OD600 reference: median of DMSO wells 0.193, cell-free background 0.041
[9] = arabinose 10000000 nM, raw OD600 reference: median of DMSO wells 0.146, cell-free background 0.041
[10] = arabinose induction (level): High, raw OD600 reference: median of DMSO wells 0.331, cell-free background 0.041
[11] = arabinose induction (level): Low, raw OD600 reference: median of DMSO wells 0.417, cell-free background 0.041
[12] = arabinose induction (level): High, raw OD600 reference: median of DMSO wells […], cell-free background 0.041
[13] = arabinose induction (level): Low, raw OD600 reference: median of DMSO wells 0.227, cell-free background 0.041
[14] = arabinose 100 nM, raw OD600 reference: median of DMSO wells 0.413, cell-free background 0.052
[15] = arabinose 10000000 nM, raw OD600 reference: median of DMSO wells […], cell-free background 0.052

Q: CC(C)(C)NCC(O)c1ccccc1Cl (configuration not stated) [Tulobuterol] was tested. Which growth [1] did it give?
A: The growth was 0.22 ± 0.005.

Q: And the growth (E. coli TESEC Mtb Alr [2]; [5])?
A: Its growth is 0.272 ± 0.0075.

Q: And the growth (E. coli TESEC Mtb Alr [2]; [6])?
A: The growth was 0.273 ± 0.0098.

Q: What about the growth (E. coli TESEC Mtb Alr [2]; [7]) of the same compound?
A: The growth was 0.174 ± 0.013.

Q: And the growth (E. coli TESEC Mtb Alr [2]; [8])?
A: Its growth is 0.203 ± 0.0095.

Q: And the growth (E. coli TESEC Mtb Alr [2]; [9])?
A: Its growth is 0.1357 ± 0.00093.

Q: What about the growth (E. coli TESEC Mtb Asd; [10]) of the same compound?
A: Its growth is 0.246 ± 0.067.

Q: What about the growth (E. coli TESEC Mtb Asd; [11]) of the same compound?
A: Its growth is 0.296 ± 0.019.

Q: And the growth (E. coli TESEC Mtb DapB; [12])?
A: Its growth is 0.181 ± 0.017.

Q: And the growth (E. coli TESEC Mtb DapB; [13])?
A: Its growth is 0.21 ± 0.016.

Q: And the growth (E. coli TESEC Mtb Alr [3]; [14])?
A: The growth was 0.409 ± 0.0083.

Q: And the growth (E. coli TESEC Mtb Alr [3]; [15])?
A: Its growth is 0.341 ± 0.018.

Q: For CC[C@@H](C(N)=O)N1CCCC1=O [Levetiracetam], which growth [1] is on record?
A: The growth was 0.247 ± 0.0084.

Q: And the growth (E. coli TESEC Mtb Alr [2]; [5])?
A: The growth was 0.304 ± 0.018.

Q: And the growth (E. coli TESEC Mtb Alr [2]; [6])?
A: The growth was 0.264 ± 0.0095.

Q: And the growth (E. coli TESEC Mtb Alr [2]; [7])?
A: Its growth is 0.205 ± 0.0055.

Q: And the growth (E. coli TESEC Mtb Alr [2]; [8])?
A: Its growth is 0.183 ± 0.0062.

Q: And the growth (E. coli TESEC Mtb Alr [2]; [9])?
A: Its growth is 0.168 ± 0.0049.

Q: And the growth (E. coli TESEC Mtb Asd; [10])?
A: Its growth is 0.256 ± 0.074.

Q: And the growth (E. coli TESEC Mtb Asd; [11])?
A: The growth was 0.313 ± 0.057.

Q: And the growth (E. coli TESEC Mtb Alr [3]; [14])?
A: The growth was 0.409 ± 0.0085.

Q: What about the growth (E. coli TESEC Mtb Alr [3]; [15]) of the same compound?
A: Its growth is 0.364 ± 0.028.

Q: For NC(=O)CN1CCCC1=O [Piracetam], which growth [1] is on record?
A: The growth was 0.245 ± 0.0091.

Q: And the growth (E. coli TESEC Mtb Alr [2]; [5])?
A: Its growth is 0.299 ± 0.0073.

Q: What about the growth (E. coli TESEC Mtb Alr [2]; [6]) of the same compound?
A: Its growth is 0.27 ± 0.0054.

Q: And the growth (E. coli TESEC Mtb Alr [2]; [7])?
A: The growth was 0.224 ± 0.034.

Q: And the growth (E. coli TESEC Mtb Alr [2]; [8])?
A: The growth was 0.184 ± 0.0072.

Q: And the growth (E. coli TESEC Mtb Alr [2]; [9])?
A: The growth was 0.15 ± 0.0043.

Q: And the growth (E. coli TESEC Mtb Asd; [10])?
A: The growth was 0.302 ± 0.06.

Q: And the growth (E. coli TESEC Mtb Asd; [11])?
A: The growth was 0.325 ± 0.092.

Q: What about the growth (E. coli TESEC Mtb DapB; [12]) of the same compound?
A: Its growth is 0.202 ± 0.0067.

Q: What about the growth (E. coli TESEC Mtb DapB; [13]) of the same compound?
A: Its growth is 0.208 ± 0.028.

Q: And the growth (E. coli TESEC Mtb Alr [3]; [14])?
A: The growth was 0.415 ± 0.011.

Q: What about the growth (E. coli TESEC Mtb Alr [3]; [15]) of the same compound?
A: The growth was 0.346 ± 0.018.

Q: Which growth [1] does the source give for CC(=O)[C@H]1CC[C@H]2[C@@H]3CC[C@H]4C[C@H](O)CC[C@]4(C)[C@H]3C(=O)C[C@]12C [Alfaxalone] here?
A: Its growth is 0.1302 ± 0.0013.

Q: And the growth (E. coli TESEC Mtb Alr [2]; [5])?
A: Its growth is 0.162 ± 0.0069.

Q: What about the growth (E. coli TESEC Mtb Alr [2]; [6]) of the same compound?
A: The growth was 0.21 ± 0.0045.

Q: And the growth (E. coli TESEC Mtb Alr [2]; [7])?
A: The growth was 0.108 ± 0.0044.

Q: What about the growth (E. coli TESEC Mtb Alr [2]; [8]) of the same compound?
A: The growth was 0.101 ± 0.0035.

Q: What about the growth (E. coli TESEC Mtb Alr [2]; [9]) of the same compound?
A: Its growth is 0.0965 ± 0.0034.

Q: And the growth (E. coli TESEC Mtb Asd; [10])?
A: Its growth is 0.161 ± 0.045.

Q: What about the growth (E. coli TESEC Mtb Asd; [11]) of the same compound?
A: Its growth is 0.275 ± 0.038.

Q: And the growth (E. coli TESEC Mtb Alr [3]; [14])?
A: The growth was 0.3696 ± 0.00096.

Q: And the growth (E. coli TESEC Mtb Alr [3]; [15])?
A: The growth was 0.192 ± 0.015.

Q: How did the growth [1] turn out when C#C[C@]1(O)CC[C@H]2[C@@H]3CCC4=CC(=O)CC[C@]4(C)[C@H]3CC[C@@]21C [Ethisterone] was run?
A: Its growth is 0.237 ± 0.0043.

Q: What about the growth (E. coli TESEC Mtb Alr [2]; [5]) of the same compound?
A: The growth was 0.28 ± 0.01.

Q: What about the growth (E. coli TESEC Mtb Alr [2]; [6]) of the same compound?
A: The growth was 0.2589 ± 0.0022.

Q: What about the growth (E. coli TESEC Mtb Alr [2]; [7]) of the same compound?
A: Its growth is 0.21 ± 0.015.

Q: And the growth (E. coli TESEC Mtb Alr [2]; [8])?
A: Its growth is 0.172 ± 0.0021.

Q: And the growth (E. coli TESEC Mtb Alr [2]; [9])?
A: The growth was 0.1381 ± 0.001.

Q: And the growth (E. coli TESEC Mtb Asd; [10])?
A: The growth was 0.344 ± 0.057.

Q: What about the growth (E. coli TESEC Mtb Asd; [11]) of the same compound?
A: The growth was 0.41 ± 0.063.

Q: And the growth [4]?
A: The growth was 0.48 ± 0.055.

Q: What about the growth (E. coli TESEC Mtb Alr [3]; [14]) of the same compound?
A: Its growth is 0.408 ± 0.0092.

Q: What about the growth (E. coli TESEC Mtb Alr [3]; [15]) of the same compound?
A: The growth was 0.39 ± 0.055.

Q: How did the growth [1] turn out when CC(C)CC(N(C)C)C1(c2ccc(Cl)cc2)CCC1 (configuration not stated) [Sibutramine HCl] was run?
A: The growth was 0.198 ± 0.0063.

Q: What about the growth (E. coli TESEC Mtb Alr [2]; [5]) of the same compound?
A: Its growth is 0.264 ± 0.0096.

Q: What about the growth (E. coli TESEC Mtb Alr [2]; [6]) of the same compound?
A: Its growth is 0.269 ± 0.0079.

Q: And the growth (E. coli TESEC Mtb Alr [2]; [7])?
A: The growth was 0.193 ± 0.032.

Q: And the growth (E. coli TESEC Mtb Alr [2]; [8])?
A: The growth was 0.131 ± 0.0058.

Q: And the growth (E. coli TESEC Mtb Alr [2]; [9])?
A: Its growth is 0.137 ± 0.0051.

Q: What about the growth (E. coli TESEC Mtb Asd; [10]) of the same compound?
A: Its growth is 0.213 ± 0.043.

Q: What about the growth (E. coli TESEC Mtb Asd; [11]) of the same compound?
A: The growth was 0.37 ± 0.098.

Q: What about the growth (E. coli TESEC Mtb Alr [3]; [14]) of the same compound?
A: Its growth is 0.414 ± 0.0078.

Q: What about the growth (E. coli TESEC Mtb Alr [3]; [15]) of the same compound?
A: Its growth is 0.35 ± 0.014.

Q: With OC(c1ccccc1)(c1ccccc1)C1CCNCC1 [Azacyclonol] as the compound, how does the growth [1] read?
A: Its growth is 0.222 ± 0.014.

Q: What about the growth (E. coli TESEC Mtb Alr [2]; [5]) of the same compound?
A: The growth was 0.294 ± 0.011.

Q: And the growth (E. coli TESEC Mtb Alr [2]; [6])?
A: The growth was 0.269 ± 0.0093.

Q: What about the growth (E. coli TESEC Mtb Alr [2]; [7]) of the same compound?
A: Its growth is 0.2264 ± 0.00067.

Q: What about the growth (E. coli TESEC Mtb Alr [2]; [8]) of the same compound?
A: The growth was 0.166 ± 0.0076.

Q: And the growth (E. coli TESEC Mtb Alr [2]; [9])?
A: Its growth is 0.136 ± 0.0054.

Q: What about the growth (E. coli TESEC Mtb Asd; [10]) of the same compound?
A: The growth was 0.296 ± 0.07.

Q: What about the growth (E. coli TESEC Mtb Asd; [11]) of the same compound?
A: Its growth is 0.442 ± 0.019.

Q: And the growth (E. coli TESEC Mtb DapB; [12])?
A: Its growth is 0.185 ± 0.013.

Q: And the growth (E. coli TESEC Mtb DapB; [13])?
A: Its growth is 0.213 ± 0.036.

Q: And the growth (E. coli TESEC Mtb Alr [3]; [14])?
A: Its growth is 0.412 ± 0.011.

Q: What about the growth (E. coli TESEC Mtb Alr [3]; [15]) of the same compound?
A: The growth was 0.333 ± 0.035.
